# Vaccinia Venus – vaccinia inhibition (Venus reporter); 330,000 tested, 0.46% active; AID 720580; Potency, µM (doses to about 36.5 µM), actives largely listed as inhibitors; Vaccinia virus Venus reporter expression, fluorescence; calls by dose curve; tested in A549 cells; also: nearly all actives have a fitted effect of over 30% in size
# TbPYK inhibitor – blocks Trypanosoma brucei pyruvate kinase. TbPYK enzyme, Kinase-Glo Plus ATP luminescence, 45 min. 410,000 tested, 0.12% active. Potency, µM (titrated, usually from 76.8 µM), actives largely listed as inhibitors. Q57TT1; also: nearly all actives have a fitted effect of over 50% in size
#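 Activity of T. brucei pyruvate kinase was followed by Kinase-Glo Plus luminescence after the enzyme reacted 45 min at room temperature with 130 uM ADP (final) and substrate. Test compounds were added before ADP at multiple concentrations.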
# VACV mCherry inh – inhibitors of vaccinia virus infection (mCherry reporter signal); Vaccinia virus mCherry reporter infection, fluorescence; Potency, µM (series often up to 36.5 µM), usual class: inhibitors; 310,000 tested, 0.63% active; AID 720579; calls by dose curve; tested in A549 cells; also: nearly all actives have a fitted effect of over 35% in size
# HCMV antiviral – human cytomegalovirus inhibition; AID 1259415; HFF cells, HCMV-luciferase reporter, 72 h; active compounds read low; activity change, negative = inhibition, % at 57.5 µM; 410,000 tested, 4.5% active; in the data active = activity change below about -60%; inconclusive = no clear call, values can overlap the other calls; inactive = above about -39%
#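 Compounds were evaluated in HFFs infected with an HCMV luciferase reporter virus (MOI 1 PFU/cell). Luciferase in lysates collected 72 h post infection served as the replication measure.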
# LmPK inhibitor – LmPK (Leishmania mexicana) enzyme inhibition | Q27686 | purified LmPK, Kinase-Glo ATP luminescence, 1 h | Potency, µM (titrated, usually from 57.5 µM), usual class: inhibitors | 290,000 tested, 0.37% active | AID 1721
# Target sequence (Q27686 whole entry, looked up): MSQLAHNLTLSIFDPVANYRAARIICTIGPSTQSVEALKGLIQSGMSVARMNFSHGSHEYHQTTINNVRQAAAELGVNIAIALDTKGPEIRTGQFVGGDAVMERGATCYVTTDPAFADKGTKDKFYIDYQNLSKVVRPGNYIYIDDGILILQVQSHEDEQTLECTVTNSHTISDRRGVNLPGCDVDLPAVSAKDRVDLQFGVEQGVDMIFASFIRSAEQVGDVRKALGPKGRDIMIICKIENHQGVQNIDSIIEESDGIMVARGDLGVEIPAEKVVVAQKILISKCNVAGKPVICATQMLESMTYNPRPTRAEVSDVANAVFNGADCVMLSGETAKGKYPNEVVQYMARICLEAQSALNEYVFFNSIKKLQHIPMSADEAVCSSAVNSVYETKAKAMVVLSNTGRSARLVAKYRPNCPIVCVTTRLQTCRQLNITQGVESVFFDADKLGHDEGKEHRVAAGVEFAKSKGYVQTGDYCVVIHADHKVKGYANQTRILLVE
#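 In 50 mM imidazole pH 7.2 with 7 mM MgCl2, LmPK (0.1 nM) turned over PEP (0.5 mM) and ADP (0.1 mM) for 1 h at room temperature. Luciferase read-out of ATP.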
# A number is an active result; n = inactive; u = inconclusive; x = no result shown; + = active, no number; [ ] = another dose, or the depositor's remark. An excerpt weighted towards active compounds, which were near 5% of everything screened. Unless noted, calls follow the shape of the dose curve; as a rule, active = well fitted curve in the direction sought with a large enough effect; inconclusive = small, poorly fitted or top-dose-only effect, or another doubt; inactive = no such curve, though single readings can be large; an effect the other way counts as inactive or inconclusive.
SMILES,Vaccinia Venus,TbPYK inhibitor,VACV mCherry inh,HCMV antiviral,LmPK inhibitor
CCCc1cc(=O)oc2cc(OCC(=O)NCCN3CCOCC3)c(Cl)cc12,n,n,n,-79,x
Nc1ccc(Nc2ccccc2)c(S(=O)(=O)O)c1,n,n,n,n,n
CCc1ccccc1NC1=NCC(=O)N1C1CCCC1,x,n,x,n,n
O=c1cc(Nc2ccc3c(c2)OCCO3)[nH]c(=O)n1-c1ccc(Br)cc1,n,n,n,u,n
CC(C)CN1CCC(CN2CCNC(=O)C2=O)CC1,n,n,n,n,x
FC(F)Oc1ccc(-c2c[n+]3c(n2-c2ccccc2)CCCCC3)cc1,x,n,x,u,n
CC(C)c1nc(NCCO)c(C#N)c2c1CCCC2,n[7.34 µM],n,n[7.34 µM],-65.7,n
C/C(=C\c1ccc(N)cc1)c1nc2ccccc2[nH]1,x,n,x,n,n
Cc1cccc(-n2c(SCC(N)=O)nc3c(c2=O)C2(CCCC2)Cc2ccccc2-3)c1,u,n,u,u,n
CCC(C)[C@H](NC(=O)C1CC(=O)N(c2ccc3c(c2)OCO3)C1)C(=O)NC1CCCCC1 (stereo not given in full),x,n,x,u,n
CC(C)(C)NC(=O)c1ccc(NC(=O)c2ccccc2-c2ccccc2C(=O)O)cc1,x,n,x,n,n
CN(CC(=O)NCCCN1CCOCC1)S(=O)(=O)c1cc(Cl)ccc1Cl,n,n,n,n,n
CCOC(=O)CNS(=O)(=O)c1cc(-c2nnc(Nc3cccc(O)c3)c3ccccc23)ccc1C,n,n,n,n,x
Cc1cc(C)nc(N/N=C/c2sccc2C)n1,n,n,n,-80,u
Cc1cc(C)nc(N/N=C/C=C/c2ccccc2)n1,n,n,n,n,n
CC(C)(C)NC(=O)c1csc(C(O)c2ccc(C(C)(C)C)cc2)n1 (stereo not given),x,x,x,-96.0,x
CC(C)c1cnc2c(c1SCc1ccc([N+](=O)[O-])cc1)c(=O)n(C)c(=O)n2C,n,10µM,n,n,x
COc1cccc(-n2nc(C(N)=O)c(O)cc2=O)c1,n,n,n,n,n
CS(=O)(=O)c1ccc(C(=O)Nc2cccc(-c3nc4ccccc4[nH]3)c2)cc1,x,n,x,n,n
COc1cc(OC)cc(C(=O)NNC(=O)c2ccc3ccccc3n2)c1,u,n,u,-75,x
CCN(CC)C(=O)C1CCCN(C(=S)Nc2cccc3ccccc23)C1 (stereo not given),n,n,n,n,n
Cc1nc2ccccn2c1C(=O)N/N=C/c1ccc([N+](=O)[O-])o1,7.1µM,n,u,-74,n
C=CCC[C@H](Cc1ccc(F)cc1)C(=O)OC[C@H](Cc1c[nH]c2ccccc12)NC(=O)[C@H](CC=C)CC(=O)N[C@H](CO)Cc1ccccc1,u,n,n,n,x
COc1cc(C(Nc2ccccn2)c2c(NC(=O)c3ccco3)sc(C)c2C)cc(OC)c1OC (stereo not given),x,n,x,n,n
COc1ccc(CNC(=O)C2CCCN2C)cc1OC (stereo not given),x,n,x,u,n
SMILES,Vaccinia Venus,TbPYK inhibitor,VACV mCherry inh,HCMV antiviral,LmPK inhibitor
Cc1ccc(S(=O)(=O)n2cccc2/C=C/[N+](=O)[O-])cc1,u,n,u,-97.7,x
C[C@@H]1CN([C@@H](C)CO)S(=O)(=O)c2ccc(-c3cccc(C#N)c3)cc2O[C@@H]1CN(C)C(=O)c1ccc(F)cc1,u,n,n,n,x
Cc1ccccc1N(CC(=O)NC1CCCC1)C(=O)CS(=O)CC(=O)Nc1ccc2c(c1)OCO2 (stereo not given),n,n,n,n,n
CCOC(=O)C1(c2ccccc2)CCCN(C)CC1 (stereo not given),x,n,x,x,x
COC(=O)C1(O)CC(c2ccccc2)C(C(=O)c2ccc(Cl)cc2)N1c1ccccc1 (stereo not given),x,x,x,-77,x
CCc1nc2ccccc2c(C(=O)O)c1C,x,n,x,n,n
CCC(=O)N1CCc2cc(S(=O)(=O)Nc3ccc4c(c3)OCCO4)ccc21,u,n,n,-86.5,n
O=C(Nc1ncc(Cc2cccc([N+](=O)[O-])c2)s1)c1ccco1,u,n,n,-71.9,n
O=C(NC(=O)c1csnn1)Nc1ccccc1Cl,x,n,x,-83,n
CN(C)S(=O)(=O)N(CC(=O)Nc1ccccc1)c1ccccc1,u,n,x,n,n
CCCCCN1C(=O)c2ccccc2[C@@]2(C(=O)OCC)Cc3cc(OC)ccc3[C@@H]12,u,n,u,-109,x
O=C(NCCc1ccc(Cl)cc1)c1ccc2c(c1)N(Cc1ccccc1)CCS2,n,n,n,n,x
Cc1nc2ccccn2c1C(=O)N/N=C/c1ccc([N+](=O)[O-])cc1,n,n,n,x,n
Cn1cnc([N+](=O)[O-])c1Sc1nc(N)nc2c1ncn2C1CC(O)C(CO)O1 (stereo not given),u,n,6.31µM,-82.2,x
CCNC(=S)N1CCN(c2ccccc2OCC)CC1,n,n,n,n,n
CCCCn1c(-c2ccc(C(C)(C)C)cc2)nc2cc3[nH]c(=O)c(C(C)C)nc3cc21,u,n,10µM,n,n
O=C(NNC(=O)c1ccccc1Br)c1ccncc1,x,n,x,-65,n
COc1ccc(-c2[nH]ncc2-c2ccc3c(c2)OCCO3)c(O)c1,n,n,x,-82.0,n
CCOc1ccc2oc(=O)cc(CN3CCN(C(=O)c4cccc(Cl)c4)CC3)c2c1,n,n,n,n,x
COC(=O)c1c(N)[nH]c(C(=O)c2ccccc2)c1-c1ccc(Br)cc1,n,n,n,n,x
N/C(=N\OC(=O)CC1CCCCC1)c1ccccn1,n,n,n,-60.5,u
CC(C)NC(=O)CSc1nc(Cc2cccs2)nc2ccccc12,n,n,n,-81,n
COc1ccccc1CC(=O)N(CCC1=CCCCC1)c1c(N)n(Cc2ccccc2)c(=O)[nH]c1=O,n,n,n,n,x
CC(=O)/C(C#N)=C1\NC(=O)C(Cc2ccc(F)cc2)S1 (stereo not given),n,n,n,-83.2,n
CCOC(=O)c1sc2nc(C)nc(Nc3ccc(OC)cc3)c2c1C,n,n,n,-67,n
SMILES,Vaccinia Venus,TbPYK inhibitor,VACV mCherry inh,HCMV antiviral,LmPK inhibitor
O=C1C=C(c2ccccc2)C[C@H](c2cccs2)[C@H]1n1nnc([N+](=O)[O-])n1,u,n,14.1µM,u,n
CC(C)(C)NC(=O)NC(=O)CN1CCN(c2ccc(O)cc2)CC1,n,u,n,u,12.6µM
COCCNC(=O)c1ccc2c3n(nc2c1)-c1ccccc1CO3,n,n,n,n,u
Cc1sc(NC(=O)CN2CCOCC2)nc1-c1ccc2c(c1)CCN2S(=O)(=O)c1ccccc1,u,n,u,-96,n
O=C(CCC1CCCC1)Nc1ccc(OCC(=O)N2CCOCC2)cc1,x,n,x,n,n
CCOc1ccc(-n2nc3ccc(NC(=O)Cc4ccccc4)cc3n2)cc1,n,n,n,-107,x
O=C(NCCn1cc(SCc2ccc(F)cc2)c2ccccc21)c1cccs1,n,n,n,n,x
NC(=S)N/N=C/c1ccccc1OCCSc1ccc(Cl)cc1,0.32µM,n,0.089µM,-69,n

# Bioassay records (PubChem BioAssay)
